# Assay results as given in PubChem BioAssay (NCI).
# This is part of a sample that, as a whole, favours compounds with a hit. Of some 79,000 tested, about 15% had one in any assay. Values without a mark were called inactive. The source made the active and inactive calls. Rule as the data show it: active = growth inhibition above about 70%; inactive = the rest.
# Columns and labels:
# [1] = NCI Yeast Anticancer Drug Screen. Data for the rad52 strain (AID 147);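 also: 0% = growth of vehicle-treated control cultures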; conditions: S. cerevisiae rad52 mutant growth inhibition, active compounds read high
# In short: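 Compounds are applied to a genetically defined yeast strain lacking normal DNA damage repair, and inhibition of growth is expressed relative to cultures given vehicle only.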
# [2] = NCI Yeast Anticancer Drug Screen. Data for the wt1 strain (AID 149);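 also: 0% = growth of vehicle-treated wt1 cultures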; conditions: S. cerevisiae wt1 strain (SPY 50644) growth inhibition, active compounds read high
# In short: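 wt1 strain grown with compound or vehicle; inhibition taken from the growth difference.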
# [3] = NCI Yeast Anticancer Drug Screen. Data for the rad50EPP+ strain (AID 151);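 also: 0% = growth of vehicle-treated control cultures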; conditions: S. cerevisiae rad50 mutant strain, active compounds read high
# In short: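 Compounds were applied to the rad50EPP+ yeast strain, which bears a defined DNA repair alteration, and growth inhibition was determined relative to vehicle-treated cultures.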
# [4] = NCI Yeast Anticancer Drug Screen. Data for the mgt1 strain (AID 153); conditions: S. cerevisiae mgt1 mutant growth inhibition, active compounds read high
# In short: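 Strain: mgt1 yeast, one of a set carrying defined DNA damage repair or cell cycle control alterations. Compound-treated growth compared with vehicle.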
# [5] = NCI Yeast Anticancer Drug Screen. Data for the rad50 strain (AID 155);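 also: 0% = growth of vehicle-only cultures of the same strain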; conditions: S. cerevisiae rad50 strain growth inhibition, active compounds read high
# In short: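 DNA repair mutant yeast, compound exposure, growth read-out; inhibition is taken relative to vehicle.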
# [6] = NCI Yeast Anticancer Drug Screen. Data for the mec2-1 strain (AID 157); conditions: S. cerevisiae mec2-1 strain, active compounds read high
# In short: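 Strain: mec2-1 (DNA repair/cell cycle alteration). Compound exposure, then growth measured; inhibition expressed relative to vehicle.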
# [7] = NCI Yeast Anticancer Drug Screen. Data for the rad14 strain (AID 159);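 also: 0% = growth of vehicle-treated control cultures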; conditions: S. cerevisiae rad14 strain growth inhibition, active compounds read high
# In short: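 DNA repair-defective yeast, compound-exposed; % growth inhibition derived by comparison with vehicle-treated controls.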
# [8] = NCI Yeast Anticancer Drug Screen. Data for the sgs1 mgt1 strain (AID 161);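 also: 0% = growth of cultures given vehicle only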; conditions: S. cerevisiae sgs1 mgt1 strain, active compounds read high
# In short: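 Test agents were incubated with a DNA-repair-mutant yeast strain. Growth was then read and compared against vehicle-treated controls.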
# [9] = NCI Yeast Anticancer Drug Screen. Data for the CLN2oe strain (AID 163);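 also: 0% = growth of vehicle-only control cultures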; conditions: S. cerevisiae CLN2oe strain, active compounds read high
# In short: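 Growth of a genetically modified yeast strain is measured after compound exposure and compared with cultures given vehicle alone.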
# [10] = NCI Yeast Anticancer Drug Screen. Data for the cln2 rad14 strain (AID 165);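 also: 0% = growth equal to vehicle treated cultures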; conditions: S. cerevisiae cln2 rad14 strain, active compounds read high
# In short: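 Compounds are applied to the cln2 rad14 yeast strain, and growth is then compared with that of vehicle-treated cultures to give inhibition.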
# [11] = NCI Yeast Anticancer Drug Screen. Data for the bub3 strain (AID 167); conditions: S. cerevisiae bub3 mutant strain, active compounds read high
# In short: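 In this screen, a yeast mutant lacking normal mitotic checkpoint function is challenged with compound. Relative growth versus vehicle gives the inhibition value.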
# [12] = NCI Yeast Anticancer Drug Screen. Data for the wt2 strain (AID 169);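 also: 0% = growth of vehicle-treated yeast cultures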; conditions: S. cerevisiae wt2 strain growth inhibition, active compounds read high
# In short: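 This strain belongs to a panel of yeast strains with defined genetic alterations in DNA damage repair or cell cycle control. Compounds are applied, and growth inhibition is measured against vehicle-treated cultures.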
# [13] = NCI Yeast Anticancer Drug Screen. Data for the mlh1 strain (AID 171);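 also: 0% = growth of vehicle-treated control cultures of the same strain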; conditions: S. cerevisiae mlh1 strain growth inhibition, active compounds read high
# In short: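 Growth of the mutant yeast strain after compound exposure, expressed as inhibition relative to vehicle-only controls.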
# [14] = NCI Yeast Anticancer Drug Screen. Data for the sgs1 strain (AID 173);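 also: 0% = growth of vehicle-only control cultures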; conditions: S. cerevisiae sgs1 mutant, active compounds read high
# In short: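 Growth of a yeast strain bearing a defined genetic alteration is measured after compound treatment. Inhibition is expressed relative to vehicle-only controls.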
# [15] = NCI Yeast Anticancer Drug Screen. Data for the mlh1 rad18 strain (AID 175); conditions: S. cerevisiae mlh1 rad18 strain growth inhibition, active compounds read high
# In short: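 Read-out is yeast growth inhibition, calculated against vehicle-only controls. The compound was applied to a strain engineered with DNA damage repair alterations.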
# [16] = NCI Yeast Anticancer Drug Screen. Data for the rad18 strain (AID 177); conditions: S. cerevisiae rad18 mutant growth inhibition, active compounds read high
# In short: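 Growth of the mutant yeast strain after compound exposure, normalised to vehicle-only cultures.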
# [17] = at 5.0 µM (retest, dose inferred, filed as 0.5)
# [18] = at 50.0 µM (retest, dose inferred, filed as 5.0)
smiles,measurement,setting,value
CN(C)[C@@H]1C(=O)C(C(N)=O)=C(O)[C@@]2(O)C(=O)C3=C(O)c4c(O)cccc4C[C@H]3C[C@@H]12,growth inhibition,[1]; at 1.2 µM,-5%
same,growth inhibition,[1]; at 3.7 µM,-10%
same,growth inhibition,[1]; at 11.0 µM,17%
same,growth inhibition,[1]; at 33.0 µM,97% (active)
same,growth inhibition,[1]; at 100.0 µM,98% (active)
same,growth inhibition,[2]; at 1.2 µM,-1%
same,growth inhibition,[2]; at 3.7 µM,2%
same,growth inhibition,[2]; at 11.0 µM,30%
same,growth inhibition,[2]; at 33.0 µM,95% (active)
same,growth inhibition,[2]; at 100.0 µM,99% (active)
same,growth inhibition,[3]; at 1.2 µM,-9%
same,growth inhibition,[3]; at 3.7 µM,-8%
same,growth inhibition,[3]; at 11.0 µM,14%
same,growth inhibition,[3]; at 33.0 µM,10%
same,growth inhibition,[3]; at 100.0 µM,9%
same,growth inhibition,[4]; at 1.2 µM,0%
same,growth inhibition,[4]; at 3.7 µM,-5%
same,growth inhibition,[4]; at 11.0 µM,21%
same,growth inhibition,[4]; at 33.0 µM,97% (active)
same,growth inhibition,[4]; at 100.0 µM,99% (active)
same,growth inhibition,[5]; at 1.2 µM,-19%
same,growth inhibition,[5]; at 3.7 µM,-25%
same,growth inhibition,[5]; [17],7%
same,growth inhibition,[5]; at 11.0 µM,9%
same,growth inhibition,[5]; at 33.0 µM,95% (active)
same,growth inhibition,[5]; [18],99% (active)
same,growth inhibition,[5]; at 50.0 µM,85.1% (active)
same,growth inhibition,[5]; at 100.0 µM,99% (active)
same,growth inhibition,[6]; at 1.2 µM,-5%
same,growth inhibition,[6]; at 3.7 µM,-4%
same,growth inhibition,[6]; [17],87% (active)
same,growth inhibition,[6]; at 11.0 µM,1%
same,growth inhibition,[6]; at 33.0 µM,97% (active)
same,growth inhibition,[6]; [18],99% (active)
same,growth inhibition,[6]; at 50.0 µM,91% (active)
same,growth inhibition,[6]; at 100.0 µM,99% (active)
same,growth inhibition,[7]; at 1.2 µM,0%
same,growth inhibition,[7]; at 3.7 µM,-5%
same,growth inhibition,[7]; at 11.0 µM,44%
same,growth inhibition,[7]; at 33.0 µM,98% (active)
same,growth inhibition,[7]; at 100.0 µM,99% (active)
same,growth inhibition,[8]; [17],23%
same,growth inhibition,[8]; [18],99% (active)
same,growth inhibition,[8]; at 50.0 µM,91% (active)
same,growth inhibition,[9]; at 1.2 µM,-7%
same,growth inhibition,[9]; at 3.7 µM,-15%
same,growth inhibition,[9]; at 11.0 µM,27%
same,growth inhibition,[9]; at 33.0 µM,98% (active)
same,growth inhibition,[9]; at 100.0 µM,99% (active)
same,growth inhibition,[10]; [17],61%
same,growth inhibition,[10]; [18],99% (active)
same,growth inhibition,[10]; at 50.0 µM,84.7% (active)
same,growth inhibition,[11]; at 1.2 µM,-8%
same,growth inhibition,[11]; at 3.7 µM,-7%
same,growth inhibition,[11]; [17],97% (active)
same,growth inhibition,[11]; at 11.0 µM,5%
same,growth inhibition,[11]; at 33.0 µM,97% (active)
same,growth inhibition,[11]; [18],99% (active)
same,growth inhibition,[11]; at 50.0 µM,89% (active)
same,growth inhibition,[11]; at 100.0 µM,99% (active)
same,growth inhibition,[12]; at 1.2 µM,9%
same,growth inhibition,[12]; at 3.7 µM,14%
same,growth inhibition,[12]; at 11.0 µM,52%
same,growth inhibition,[12]; at 33.0 µM,99% (active)
same,growth inhibition,[12]; at 100.0 µM,99% (active)
same,growth inhibition,[13]; at 1.2 µM,-13%
same,growth inhibition,[13]; at 3.7 µM,-11%
same,growth inhibition,[13]; at 11.0 µM,36%
same,growth inhibition,[13]; at 33.0 µM,97% (active)
same,growth inhibition,[13]; at 100.0 µM,99% (active)
same,growth inhibition,[14]; at 1.2 µM,-7%
same,growth inhibition,[14]; at 3.7 µM,-9%
same,growth inhibition,[14]; at 11.0 µM,26%
same,growth inhibition,[14]; at 33.0 µM,98% (active)
same,growth inhibition,[14]; at 100.0 µM,99% (active)
same,growth inhibition,[15]; [17],38%
same,growth inhibition,[15]; [18],99% (active)
same,growth inhibition,[15]; at 50.0 µM,89.8% (active)
same,growth inhibition,[16]; at 1.2 µM,-7%
same,growth inhibition,[16]; at 3.7 µM,-8%
same,growth inhibition,[16]; at 11.0 µM,-2%
same,growth inhibition,[16]; at 33.0 µM,95% (active)
same,growth inhibition,[16]; at 100.0 µM,99% (active)
